# For some assays here: Entries with a potency or affinity are not part of this list.
# Assays:
# Design in all cases: scale not given: direction of the effect not stated beside the values
# [1] = molecular target: Protein translocase subunit SecA (Escherichia coli (strain K12)) (UniProt P10408); assay: Assay to Identify E. coli SecA ATPase Inhibitors; format: functional; details: 30 µM
# [2] = molecular target: T1, Ubiquitin-activating enzyme e1, putative (Leishmania donovani (strain BPK282A1)) (UniProt E9BSI1); assay: Leishmania donovani Ubiquitin Activating Enzyme (LdE1); format: functional; details: 30 µM
# T1 sequence (whole entry): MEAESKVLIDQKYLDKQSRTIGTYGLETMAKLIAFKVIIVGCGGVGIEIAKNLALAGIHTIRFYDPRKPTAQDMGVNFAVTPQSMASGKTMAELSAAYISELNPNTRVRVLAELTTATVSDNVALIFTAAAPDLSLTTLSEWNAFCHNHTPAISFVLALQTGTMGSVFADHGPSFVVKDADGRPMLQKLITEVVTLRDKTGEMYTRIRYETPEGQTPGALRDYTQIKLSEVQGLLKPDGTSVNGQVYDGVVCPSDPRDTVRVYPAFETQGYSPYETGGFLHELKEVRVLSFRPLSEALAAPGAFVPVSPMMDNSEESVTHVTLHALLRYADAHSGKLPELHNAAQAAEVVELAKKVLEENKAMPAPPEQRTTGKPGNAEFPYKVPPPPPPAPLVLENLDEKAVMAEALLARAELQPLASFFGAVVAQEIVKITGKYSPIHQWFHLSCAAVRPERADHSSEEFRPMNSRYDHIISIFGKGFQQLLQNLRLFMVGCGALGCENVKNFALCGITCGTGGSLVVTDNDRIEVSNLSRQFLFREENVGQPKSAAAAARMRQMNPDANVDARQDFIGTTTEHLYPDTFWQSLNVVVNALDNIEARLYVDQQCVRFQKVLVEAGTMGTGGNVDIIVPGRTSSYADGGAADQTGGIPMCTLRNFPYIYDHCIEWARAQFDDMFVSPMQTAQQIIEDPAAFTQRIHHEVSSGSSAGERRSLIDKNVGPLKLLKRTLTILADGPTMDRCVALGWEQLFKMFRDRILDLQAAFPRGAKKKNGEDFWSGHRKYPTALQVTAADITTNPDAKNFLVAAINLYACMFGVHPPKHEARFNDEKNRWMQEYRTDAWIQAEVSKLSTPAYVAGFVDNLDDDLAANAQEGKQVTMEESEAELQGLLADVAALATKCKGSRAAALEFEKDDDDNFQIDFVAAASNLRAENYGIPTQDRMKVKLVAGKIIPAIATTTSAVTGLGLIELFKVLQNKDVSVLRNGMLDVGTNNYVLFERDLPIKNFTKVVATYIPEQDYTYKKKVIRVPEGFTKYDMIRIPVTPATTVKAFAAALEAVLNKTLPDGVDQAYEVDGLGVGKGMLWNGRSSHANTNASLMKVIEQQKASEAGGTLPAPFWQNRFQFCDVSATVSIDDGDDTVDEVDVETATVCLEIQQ
# [3] = molecular target: AMP-activated protein kinase, AMPK (Homo sapiens) (UniProt P54646+O43741+P54619+Q9UGJ0+Q9Y478+Q13131+Q9UGI9); assay: AMP-dependent Kinase enzyme assay. An in vitro enzyme assay that detects ADP turnover that is directly proportional to AMPK activity. This uses naive AMPK that is activated during the assay with MK-8722; format: functional; details: 30 µM
# [4] = molecular target: Sialic acid-binding Ig-like lectin 9 (Homo sapiens) (UniProt Q9Y336); assay: Hs-Siglec9 ALPHAscreen SOP 20170721; details: 10 µM
# Sialic acid-binding Ig-like lectin 9 (Homo sapiens), sequence (Q9Y336 whole entry): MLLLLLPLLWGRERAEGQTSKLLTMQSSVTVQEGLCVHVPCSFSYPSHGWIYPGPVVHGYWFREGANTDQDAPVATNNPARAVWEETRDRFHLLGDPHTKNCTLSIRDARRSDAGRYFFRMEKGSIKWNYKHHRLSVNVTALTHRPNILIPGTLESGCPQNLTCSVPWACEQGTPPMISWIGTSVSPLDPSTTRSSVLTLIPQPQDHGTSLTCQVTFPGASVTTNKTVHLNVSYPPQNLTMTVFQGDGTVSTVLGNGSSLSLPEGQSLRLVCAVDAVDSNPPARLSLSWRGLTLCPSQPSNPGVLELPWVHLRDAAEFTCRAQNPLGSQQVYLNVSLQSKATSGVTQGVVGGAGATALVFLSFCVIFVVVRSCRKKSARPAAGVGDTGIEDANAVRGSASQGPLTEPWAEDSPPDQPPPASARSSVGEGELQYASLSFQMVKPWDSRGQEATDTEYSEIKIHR
# [5] = tested on: Trypanosoma cruzi; assay: Trypanosoma cruzi phosphomannomutase and mannose-1-phosphate guanylyltransferase assay; format: functional; details: 10 µM
# [6] = molecular target: T2, Arginase-2, mitochondrial (Homo sapiens) (UniProt P78540); assay: in vitro enzyme assay to detect the production of urea directly proportional to the activity of Arginase II; format: functional; details: 33.3 µM; note: in the data most compounds retested in dose-response had high values
# T2 sequence (whole entry): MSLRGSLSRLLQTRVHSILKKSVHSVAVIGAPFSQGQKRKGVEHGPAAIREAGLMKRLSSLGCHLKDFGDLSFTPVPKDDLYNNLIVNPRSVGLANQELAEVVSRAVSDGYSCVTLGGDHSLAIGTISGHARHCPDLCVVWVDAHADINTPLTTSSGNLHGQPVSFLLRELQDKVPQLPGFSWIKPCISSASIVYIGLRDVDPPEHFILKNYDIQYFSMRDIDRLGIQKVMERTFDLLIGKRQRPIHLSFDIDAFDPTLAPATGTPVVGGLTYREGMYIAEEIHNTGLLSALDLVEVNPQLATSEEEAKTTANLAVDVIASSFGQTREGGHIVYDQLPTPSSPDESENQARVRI
# [7] = molecular target: T3, Proteasome subunit beta (Trypanosoma cruzi) (UniProt O96673); assay: Trypanosoma cruzi proteasome chymotrypsin-like activity (TcProtChymo) assay.; note: in the data most compounds retested in dose-response had high values; format: functional; details: 9.37 µM
# T3 sequence (whole entry): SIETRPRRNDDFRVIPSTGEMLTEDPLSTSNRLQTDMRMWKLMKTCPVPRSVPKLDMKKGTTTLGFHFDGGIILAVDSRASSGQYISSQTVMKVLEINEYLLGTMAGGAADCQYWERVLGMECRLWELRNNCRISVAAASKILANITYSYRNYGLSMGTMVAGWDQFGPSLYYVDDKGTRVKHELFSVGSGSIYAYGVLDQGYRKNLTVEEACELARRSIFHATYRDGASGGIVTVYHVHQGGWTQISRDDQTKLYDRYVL
# [8] = species: Homo sapiens; assay: To identify inhibition of the IFN signalling (Jak-Stat) pathway via expression of an eGFP reporter gene under the control of an IFN-stimulated response element (ISRE) containing MxA promoter.; format: functional; details: 30 µM
# [9] = molecular target: T4, Tyrosyl-tRNA synthetase, putative (Trypanosoma cruzi (strain CL Brener)) (UniProt Q4DSP6); assay: Trypanosoma cruzi tyrosyl tRNA synthetase (TcYRS) _High Tyrosine SOP; format: functional; details: 30 µM; note: in the data most compounds retested in dose-response had high values
# T4 sequence (whole entry): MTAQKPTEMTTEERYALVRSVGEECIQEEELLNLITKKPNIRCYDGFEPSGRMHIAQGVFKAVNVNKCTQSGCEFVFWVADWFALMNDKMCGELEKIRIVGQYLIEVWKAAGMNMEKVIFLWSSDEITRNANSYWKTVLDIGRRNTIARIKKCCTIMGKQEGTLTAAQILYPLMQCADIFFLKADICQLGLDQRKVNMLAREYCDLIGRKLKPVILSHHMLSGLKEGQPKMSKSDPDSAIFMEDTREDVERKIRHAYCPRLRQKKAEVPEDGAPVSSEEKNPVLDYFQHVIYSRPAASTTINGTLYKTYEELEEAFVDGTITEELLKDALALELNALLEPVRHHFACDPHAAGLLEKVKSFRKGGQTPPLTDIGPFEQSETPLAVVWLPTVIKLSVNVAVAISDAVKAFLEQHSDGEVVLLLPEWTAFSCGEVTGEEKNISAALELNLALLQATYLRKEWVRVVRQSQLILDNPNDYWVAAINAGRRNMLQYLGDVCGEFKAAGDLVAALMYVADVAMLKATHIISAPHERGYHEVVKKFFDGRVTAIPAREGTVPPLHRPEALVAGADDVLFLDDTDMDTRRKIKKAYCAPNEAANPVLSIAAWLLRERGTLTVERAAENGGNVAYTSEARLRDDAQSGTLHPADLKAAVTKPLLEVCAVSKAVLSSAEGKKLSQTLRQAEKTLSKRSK
# [10] = molecular target: T4, Tyrosyl-tRNA synthetase, putative (Trypanosoma cruzi (strain CL Brener)); assay: Trypanosoma cruzi tyrosyl tRNA synthetase (TcYRS) SOP; format: functional; details: 30 µM
# [11] = molecular target: Chromo domain-containing protein 1 (Saccharomyces cerevisiae (strain ATCC 204508 / S288c) (Baker's yeast)) (UniProt P32657); assay: ScCHD-1 Enzyme Inhibition Assay; format: functional; details: 30 µM; note: in the data most compounds retested in dose-response had high values
# Chromo domain-containing protein 1 (Saccharomyces cerevisiae (strain ATCC 204508 / S288c) (Baker's yeast)), sequence (P32657 whole entry, the tested form may be a part): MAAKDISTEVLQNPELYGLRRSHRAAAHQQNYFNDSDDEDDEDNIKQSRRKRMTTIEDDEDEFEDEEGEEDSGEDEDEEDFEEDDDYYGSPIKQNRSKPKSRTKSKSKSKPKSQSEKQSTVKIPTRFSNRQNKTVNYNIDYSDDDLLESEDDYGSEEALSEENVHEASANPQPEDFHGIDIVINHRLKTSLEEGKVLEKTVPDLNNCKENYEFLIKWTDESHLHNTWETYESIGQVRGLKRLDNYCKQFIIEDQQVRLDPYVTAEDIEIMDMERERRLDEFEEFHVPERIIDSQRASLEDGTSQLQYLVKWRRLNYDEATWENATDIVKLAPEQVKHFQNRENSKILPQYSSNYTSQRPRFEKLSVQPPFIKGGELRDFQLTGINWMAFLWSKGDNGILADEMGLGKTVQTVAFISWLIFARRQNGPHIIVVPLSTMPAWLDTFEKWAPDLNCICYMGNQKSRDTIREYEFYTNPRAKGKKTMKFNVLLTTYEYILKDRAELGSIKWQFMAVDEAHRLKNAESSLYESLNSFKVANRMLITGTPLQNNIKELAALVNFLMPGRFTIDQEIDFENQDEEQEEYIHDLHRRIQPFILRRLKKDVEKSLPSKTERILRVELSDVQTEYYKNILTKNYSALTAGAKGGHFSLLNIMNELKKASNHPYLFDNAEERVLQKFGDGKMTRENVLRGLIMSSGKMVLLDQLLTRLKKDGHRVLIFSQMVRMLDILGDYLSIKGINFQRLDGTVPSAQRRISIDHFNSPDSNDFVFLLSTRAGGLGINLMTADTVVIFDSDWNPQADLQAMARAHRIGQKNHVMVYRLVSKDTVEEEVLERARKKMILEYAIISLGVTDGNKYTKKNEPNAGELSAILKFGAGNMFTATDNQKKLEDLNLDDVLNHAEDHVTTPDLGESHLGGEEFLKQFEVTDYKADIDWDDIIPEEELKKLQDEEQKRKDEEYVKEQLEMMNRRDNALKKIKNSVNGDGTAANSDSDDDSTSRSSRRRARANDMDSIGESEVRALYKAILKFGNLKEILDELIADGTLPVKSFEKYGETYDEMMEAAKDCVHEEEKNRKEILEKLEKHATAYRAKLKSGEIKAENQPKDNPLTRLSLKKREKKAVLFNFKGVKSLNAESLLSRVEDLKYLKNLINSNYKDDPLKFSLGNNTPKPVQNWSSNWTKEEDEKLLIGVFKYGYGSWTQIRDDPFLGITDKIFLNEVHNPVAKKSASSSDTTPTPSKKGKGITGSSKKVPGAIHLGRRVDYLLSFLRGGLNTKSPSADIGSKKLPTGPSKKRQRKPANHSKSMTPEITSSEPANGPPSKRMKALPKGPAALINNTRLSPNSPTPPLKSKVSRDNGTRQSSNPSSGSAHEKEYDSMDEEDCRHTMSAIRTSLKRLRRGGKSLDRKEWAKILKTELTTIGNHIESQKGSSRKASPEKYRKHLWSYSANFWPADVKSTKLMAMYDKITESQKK
# Protein translocase subunit SecA (Escherichia coli (strain K12)), sequence (P10408 whole entry): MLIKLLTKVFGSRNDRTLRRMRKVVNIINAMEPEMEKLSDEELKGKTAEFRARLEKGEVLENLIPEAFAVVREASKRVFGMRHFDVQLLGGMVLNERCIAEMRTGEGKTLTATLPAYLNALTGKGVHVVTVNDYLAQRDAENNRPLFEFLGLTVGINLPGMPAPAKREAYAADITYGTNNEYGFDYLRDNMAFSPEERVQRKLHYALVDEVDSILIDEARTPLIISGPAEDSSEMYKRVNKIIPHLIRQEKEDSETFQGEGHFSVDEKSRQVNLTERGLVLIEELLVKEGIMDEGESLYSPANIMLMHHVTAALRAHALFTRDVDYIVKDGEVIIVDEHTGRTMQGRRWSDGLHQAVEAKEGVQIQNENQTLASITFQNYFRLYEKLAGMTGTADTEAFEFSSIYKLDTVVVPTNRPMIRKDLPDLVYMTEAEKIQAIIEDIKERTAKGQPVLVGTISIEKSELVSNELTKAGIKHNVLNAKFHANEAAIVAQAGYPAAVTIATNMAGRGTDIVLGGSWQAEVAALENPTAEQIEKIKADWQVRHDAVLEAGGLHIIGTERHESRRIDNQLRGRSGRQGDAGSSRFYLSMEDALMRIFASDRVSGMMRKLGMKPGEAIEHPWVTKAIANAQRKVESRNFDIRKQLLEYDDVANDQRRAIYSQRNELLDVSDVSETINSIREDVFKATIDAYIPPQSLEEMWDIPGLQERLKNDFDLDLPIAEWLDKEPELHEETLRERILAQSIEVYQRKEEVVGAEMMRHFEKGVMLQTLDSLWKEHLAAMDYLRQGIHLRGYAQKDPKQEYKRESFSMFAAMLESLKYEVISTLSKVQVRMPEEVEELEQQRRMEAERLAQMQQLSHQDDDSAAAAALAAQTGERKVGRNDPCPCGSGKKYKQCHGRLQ
Compound,Percent Effect [1],Percent Effect [2],Percent Effect [3],Percent Effect [4],Percent Effect [5],Percent Effect [6],Percent Effect [7],Percent Effect [8],Percent Effect [9],Percent Effect [10],Percent Effect [11]
Cn1cc(C[C@H]2[C@H](N3CCOCC3)CCN2C(=O)c2ccco2)cn1,-7.84%,5.33%,7.06%,-0.822%,-7.09%,-0.699%,7.49%,21.2%,2.13%,6.41%,-4.64%
O=C(NC1COC2(CCN(Cc3ccccn3)CC2)C1)c1ccccn1 (configuration not stated),-2.18%,23.4%,-0.85%,-5.11%,0.888%,8.39%,16.7%,10.3%,10.6%,16.7%,31.1%
Cc1ccc(CN(C)C(=O)CN2CCCC2Cn2cccn2)o1 (configuration not stated),0.121%,2.7%,-3.95%,12.4%,5.99%,0%,1.9%,-5.92%,2.65%,7.32%,-4.66%
COc1ccccc1[C@@H]1CN(C(=O)c2csc(C)n2)C[C@H]1C(=O)O,-2.85%,1.39%,-3.07%,-2.56%,-0.0972%,5.3%,16.7%,-4.31%,12.6%,17.9%,-3.19%
COCCNC(=O)CN1CCN(c2nc(C)cs2)C(C)C1 (configuration not stated),-6.14%,16.2%,-5.78%,22%,5.11%,-1.29%,13.3%,-1.44%,2.97%,15.8%,-7.53%
CC(NC(=O)c1cccs1)C(=O)NCc1ccccc1CN1CCCC1 (configuration not stated),-4.29%,23.4%,-5.29%,2.04%,4.12%,3.2%,12.5%,5.06%,12.6%,21.9%,-11.2%
CC(C)NC(=O)Nc1ccc(CS(=O)(=O)C(C)(C)C)cc1,-3.43%,2.63%,7.37%,5.76%,-2.82%,-2.37%,23.1%,7.3%,2.13%,10.4%,-2.88%
O=C(c1ccoc1)N1CCC2(CC1)C(=O)Nc1ccccc12,-2.34%,16.2%,-9.89%,3.61%,2.44%,6.2%,5.06%,37.9%,8.6%,18.5%,-8.75%
CCC(=O)N1CCC2(CC1)c1nc[nH]c1CCN2S(C)(=O)=O,-5.57%,12.5%,-6.81%,9.02%,4.18%,23%,11.8%,13.6%,5.26%,10.3%,-5.69%
O=C(Nc1nncs1)NC1CCOc2ccccc21 (configuration not stated),-3.81%,2.74%,5.12%,-2.09%,-6.55%,-0.399%,9.85%,17%,2.08%,13.6%,-8.1%
Cc1cnn(C2CCCN(C(=O)c3cnc4ccccc4n3)C2)c1 (configuration not stated),-3.93%,5.41%,-4.84%,2.3%,1.04%,-1.6%,1.62%,13%,4.43%,13.6%,-3.95%
O=C(c1cccnc1)N1C[C@@H]2CC[C@H](C1)N(Cc1cc(F)ccc1F)C2,0.34%,11%,29.4%,-0.061%,3.33%,0%,10.3%,21.9%,7.53%,15%,-7.41%
Cc1cc(CN2Cc3ccccc3CC2c2nnc(C)o2)on1 (configuration not stated),-3.58%,2.6%,6.16%,3.48%,2.25%,4.84%,0.728%,-4.28%,6.67%,9.41%,-13.4%
CN1CCN(c2ncc3c(=O)n(-c4cccc(F)c4)c(=O)[nH]c3n2)CC1,0.451%,13.2%,0.333%,-0.649%,-1.27%,7.1%,18.9%,-9.16%,4.25%,10.4%,92.2%
Cc1cc(C2CCCN(C(=O)c3cnccn3)C2)ccn1 (configuration not stated),2.59%,6.76%,5.06%,0.392%,-5.93%,0.232%,8.27%,12.6%,2.15%,3.9%,6.76%
CC(CNC(=O)N1CCN(CC(F)F)CC1)Cc1cccs1 (configuration not stated),-7.32%,2.7%,3.08%,1.71%,-1.17%,2.08%,6.34%,-5.03%,8.91%,1.22%,-2.29%
O=C(O)c1nnn(-c2ccc(OC(F)(F)F)cc2)c1-c1ccncc1,-2.53%,21.1%,-1.66%,-2.5%,3.8%,3.55%,20.4%,2.21%,3.19%,15.6%,41.3%
CN(C)C(=O)COCc1cncc2c1CCN(Cc1nccn1C)C2,-2.93%,7.79%,3.61%,17.4%,7.18%,-106%,3%,20.9%,6.45%,13.6%,0.222%
CC(C)NC(=O)N1CC[C@@H]2CN(Cc3ccccc3)S(=O)(=O)[C@@H]2CC1,-7.87%,-13.5%,131%,-3.29%,-6.16%,0.319%,6.09%,29.7%,-5.41%,-5.13%,-1.09%
CNc1cc(CCNC(=O)c2cccnc2)nc(-c2ccncc2)n1,-1.87%,9.46%,12.1%,1.21%,-6.13%,2.09%,12%,-0.444%,4.3%,6.49%,-5.16%
CC(=O)NC1CCCN(C(=O)Nc2cnc3c(cnn3C(C)C)c2)C1 (configuration not stated),-3.14%,16.2%,0.9%,4.02%,-4.55%,-1.29%,12.2%,5.99%,7.92%,23.2%,-5.36%
NC(=O)C1CN(C(=O)Nc2ccccc2-c2cccs2)CCO1 (configuration not stated),-6.75%,18.9%,-3.93%,20.2%,5.66%,-2.4%,-3.23%,6.89%,2.97%,18.3%,-6.91%

# From ChEMBL document CHEMBL3988442, “University of Dundee, Small-Polar-MMV Screening Library” (2021)
